Screens as filed in PubChem BioAssay.
HT1080 IDH1KD tx = qHTS for induction of synthetic lethality in tumor cells producing 2HG: qHTS for the HT-1080-IDH1KD cell line; AID 686971, 2013; Potency, µM (titrated, usually from 46.1 µM), for the others: at the top dose activity, negative = toxicity, actives largely listed as cytotoxic; 360,000 tested, 2% active; HT-1080 IDH1 knockdown viability, ATP luminescence, 48 h;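 note: 0% = DMSO wells and -100% = cell-free medium wells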
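CellTiter-Glo luminescence after 48 h compound exposure at 37 degrees C of IDH1-knockdown HT-1080 cells in 5% FBS RPMI. %Activity scaled between DMSO wells and cell-free media wells, with curves fitted and assigned curve classes.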
HT1080NT lethal = qHTS for induction of synthetic lethality in tumor cells producing 2HG: qHTS for the HT-1080-NT fibrosarcoma cell line | HT-1080-NT fibrosarcoma viability, CellTiter-Glo ATP luminescence, 48 h | Potency, µM (doses to about 46.1 µM), without a hit: top-dose activity, negative = less viability, actives largely listed as cytotoxic | 360,000 tested, 1.6% active;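 note: NT is the 2HG producing partner of a matched IDH1 knockdown line; 0% = DMSO-treated cells and -100% = media-only wells without cells; nearly all actives have a fitted effect of over 55% in size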
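A 48-hour cytotoxicity screen used HT-1080-NT cells plated 2 hours before compound delivery. ATP-based CellTiter-Glo luminescence measured viability, normalized to DMSO and no-cell controls.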
ATXN2 expr inh = Primary qHTS for Inhibitors of ATXN expression. HEK-293 ATXN2-luciferase reporter, luminescence, 24 h. Potency, µM (top dose mostly 57 µM), inactives show at the highest dose activity change, negative = inhibition, hits mostly inhibitors. 360,000 tested, 0.72% active. AID 1745845, 2022; note: % is set by controls: 0 for no effect and ±100 for the full control effect; nearly all actives have a fitted effect of over 55% in size
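ATXN2-luciferase reporter cells (luciferase flanked by upstream and downstream ATXN2 gene portions) were treated 24 h at 37 °C with compounds at up to 57 uM. SteadyGlo luminescence gave expression; GF-AFC fluorescence gave viability.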
HepG2 viability = qHTS for Inhibitors of TGF-b: Cytotox Counterscreen. HepG2 CAGA-GFP viability, ATP luminescence, 18 h. Potency, µM (titrated, usually from 46.1 µM), for the others: at the top dose activity change, negative = cytotoxicity, usual class: cytotoxic. 410,000 tested, 0.76% active. AID 588856, 2011
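CellTiter-Glo luminescence gave cytotoxicity after 18 hours at 37 degrees C. The cells were HepG2 CAGA-GFP in 1% FBS DMEM, stimulated with 500 pg/mL TGF-beta after compound addition. %Activity was normalised to no-cell wells (complete cell-killing) and DMSO (no toxicity), and curves were fitted and classified.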
S2 tox = Viability Counterscreen for Primary qHTS for Inhibitors of ATXN expression; Potency, µM (top dose mostly 56.7 µM), actives largely listed as cytotoxic; AID 651635, 2014; S2 cells (HEK-293 line with an ATXN2-luciferase reporter) viability, CellTiter-Fluor protease fluorescence, 24 h; 400,000 tested, 0.49% active; note: nearly all actives have a fitted effect of over 40% in size
TGFb inhibitor = qHTS for Inhibitors of TGF-b; HepG2 CAGA-GFP TGF-b/SMAD3 reporter, GFP fluorescence, 18 h; TGF-beta stimulated, 500 pg/mL final; Potency, µM (top dose mostly 46.1 µM), inactives show top-dose activity, negative = inhibition, actives largely listed as inhibitors; 410,000 tested, 1.2% active; AID 588855, 2011; note: % is set by controls: 0 for no effect and ±100 for the full control effect; nearly all actives have a fitted effect of over 65% in size
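GFP signal (ex488/em500-530) from TGF-beta-stimulated HEPG2 CAGA-GFP cells, 500 pg/mL final, 18 h at 37 degrees C in DMEM plus 1% FBS, normalized to unstimulated and DMSO-stimulated controls.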
An asterisk follows results filed as active; i = inactive; ? = inconclusive; nt = no result shown; [ ] = dose if it differs, or a comment. This is a sample that favours compounds with a hit; in the whole collection about 3.9% have one here. Calls come from the whole dose curve; as a rule, active = well fitted curve in the direction sought with a large enough effect; inconclusive = small, poorly fitted or top-dose-only effect, or another doubt; inactive = no such curve, though single readings can be large; an effect the other way counts as inactive or inconclusive. Potency is the fitted concentration of half-maximal effect.

SMILES	HT1080 IDH1KD tx	HT1080NT lethal	ATXN2 expr inh	HepG2 viability	S2 tox	TGFb inhibitor
Cc1ccc(C(=O)N/C(=C/c2ccc(-c3ccc([N+](=O)[O-])cc3)o2)C(=O)NCCCN(C)C)cc1	?	23µM*	?	-183%	nt	?
O=C1Nc2ccc(Br)cc2/C1=C/C1CC=CCC1 (stereo not given)	21µM*	?	?	-29%	?	?
Cc1c(CN2CCC(C(=O)Nc3cccc(-c4cccc(Cl)c4)c3)CC2)cnn1C	-24%	?	nt	-95%	?	?
CCCOc1cccc(C(=O)Nc2cccc(NC(=O)c3ccc(Cl)cc3Cl)c2)c1	nt	nt	9%	-43%	i	?
Cc1ccc(C(=O)NCCc2nnc3n2CCN(Cc2ccnc4ccccc24)CC3)c(C)c1	nt	nt	nt	nt	i	nt
COc1ccc(-c2oc3ccc(N4CCOCC4)cc3c2C#CC2(O)CCCCC2)cc1	21µM*	?	8%	-66%	?	?
COc1ccccc1-n1cnc(N)c1C(=O)c1ccccc1	26µM*	?	-22%	11%	i	0%
COc1ccc(-c2ccc3c(c2)c(-c2cccs2)c(-c2cc(OC)cc(OC)c2)n3C)cc1	-1%	-1%	-2%	-13%	i	-3%
C=Cc1cc2c(cc1O)CCC1C2CCC2(C)C(O)CCC12 (stereo not given)	?	?	-18%	-19%	?	-39%
O=C(/C=C/c1ccc(N2CCCCC2)c([N+](=O)[O-])c1)c1ccc(O)cc1	18µM*	18µM*	10%	-91%	?	?
O=S(=O)(c1ccc2c(Cl)cccc2c1)N1CCN(c2nc(-c3cccs3)nc3ccccc23)CC1	7%	24%	nt	nt	nt	nt
COc1ccc(C#Cc2c(-c3ccsc3)oc3ccc(N4CCOCC4)cc23)cc1	5%	-1%	0%	-28%	i	-8%
Cc1ccc(C(C)C)c(OCC(O)CN(C)Cc2ccccc2)c1 (stereo not given)	?	?	-36%	-154%	?	16µM*
O=C(OCCN1C(=O)c2cccc3c(N4CCOCC4)ccc(c23)C1=O)c1ccc(Cl)cc1	2.3µM*	?	-21%	7%	nt	-6%
Cc1sc(NC(=O)C2CCCCC2C(=O)O)c(C(N)=O)c1-c1ccc(C(C)(C)C)cc1 (stereo not given)	-12%	-13%	42%	-19%	i	-14%
COc1ccccc1-c1sc2ccccc2c1-c1ccccc1OC	6%	14%	4%	-4%	i	11%
N#Cc1c(-c2ccccc2)c(-c2ccccc2)nn(CC(=O)NNC(=O)Nc2ccccc2)c1=O	3.3µM*	2.3µM*	-3%	-4%	i	-18%
S=C(NC1CCCCC1)N1CCN(C2CCCCC2)CC1	-12%	-3%	-8%	18µM*	i	?
COc1ccccc1-c1nc2c(c(SCC(=O)Nc3ccc(C)c(C)c3)n1)Cc1c(CO)cnc(C)c1O2	nt	nt	nt	-20%	nt	-18%
COc1ccc(-c2cnc3c(NC=O)cc(-c4ccccc4OC)cn23)cc1OC	0.18µM*	0.046µM*	18µM*	-28%	i	?
CCCCNc1c(-c2ccc(SC(C)CC)c(OC)c2)nc2ccc(Cl)cn12 (stereo not given)	0%	6%	5%	-5%	i	?
COc1ccc(C=C(C(=O)c2ccccc2)C(=O)c2ccccc2)cc1	?	18µM*	75%	11µM*	i	?
COc1cccc(-c2nc3cc(SC)ccc3cc2CN(C(=O)c2sccc2C)C2CC2)c1	nt	nt	nt	nt	i	nt
O=C(c1cc2c(c(-c3cccc(-c4ccc(F)cc4)c3)n1)[C@H](CCO)N(C(=O)c1ccc3c(c1)OCO3)C2)N1CCOCC1	?	21µM*	-22%	nt	i	nt
COc1cccc(N=Nc2ccc(O)c3ncccc23)c1	?	?	?	-9%	16µM*	?
SMILES	HT1080 IDH1KD tx	HT1080NT lethal	ATXN2 expr inh	HepG2 viability	S2 tox	TGFb inhibitor
Clc1ccccc1COc1ccc(/C=N/n2cnnc2)cc1	2%	3%	-6%	-1%	i	-2%
O=C(Nc1cccnc1)c1cc(-c2ccccc2)on1	-16%	-3%	16%	-13%	i	-4%
Clc1nc(-c2ccccc2)c2ccccc2n1	-4%	-2%	9%	-2%	i	8%
Cc1ccc(Nc2nccc(N(C)c3ccc4c(C)n(C)nc4c3)n2)cc1S(N)(=O)=O	nt	nt	45%	nt	?	nt
Cc1c(C(=O)Nc2ccc(S(=O)(=O)N(C)C3CCN(C)CC3)cc2)oc2c(Cl)cccc12	?	?	25µM*	-111%	nt	?
Cc1cc2c(cc3c(SCc4ccccc4Cl)nnc(C)n32)o1	nt	nt	nt	-6%	nt	-9%
Oc1ccc(/C=N/n2c3ccccc3c3ccccc32)cc1	23µM*	?	?	-54%	i	?
Cc1ccc(C(=O)N(Cc2nnc(-c3ccccc3Cl)o2)C2CC2)o1	-2%	-3%	nt	10µM*	i	-3%
C[C@H](O)[C@@H]1CN2CCc3c([nH]c4ccccc34)[C@@H]2C[C@@H]1N(C)C(=O)c1ccco1	?	26µM*	8%	-15%	i	?
O=C(CCC(=O)Nc1ccc(F)cc1)N/N=C/c1ccc(O)cc1O	-18%	-13%	-29%	-51%	i	-7%
NC(=O)c1ccc(NC(=O)C#Cc2ccccc2)cc1	16µM*	21µM*	5%	-32%	?	?
CSCC(=O)NC1CCCN(C2Cc3ccccc3C2)C1 (stereo not given)	15%	5%	-4%	7.9µM*	?	?
COCc1cc(C)nc(OCC(=O)N/N=C/c2ccccc2O)c1C#N	18µM*	?	-18%[11.3 µM]	6%	i	-4%
COc1ccc(S(=O)(=O)N2CCCCCC2)cc1C(=O)N(C)Cc1c(F)cccc1Cl	-3%	-3%	4%	-4%	i	-3%
COCCOc1ccc(C(F)(F)F)cc1NC(=O)c1ccccc1	20%	10%	-7%	9%	i	14%
CCOC(=O)c1c(NC(=O)c2ccc(S(=O)(=O)N(CCOC)CCOC)cc2)sc2c1CC(C)(C)NC2(C)C	nt	nt	nt	-61%	nt	11µM*
OCC1OC(n2cnc3c(/C=C(\O)c4ccccc4)ncnc32)C(O)C1O (stereo not given)	15µM*	?	-9%	-22%	?	?
